In the library only some 11% were active in any assay of this set; here they are far more common.
3T3 cytotox – NIH 3T3 cell cytotoxicity. NIH 3T3 viability, CellTiter-Glo ATP luminescence, 48-72 h. Potency, µM (series often up to 96.7 µM), usual class: inhibitors. 94,000 compounds, 4.3% hits. AID 1345082; further: nearly all actives have a fitted effect of over 55% in size
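ATP-dependent luminescence (CellTiter-Glo) served as the viability signal for NIH 3T3 cells treated with compound for 48 or 72 hr at 37 °C.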
NPR1 antag – blocks ANP-stimulated signaling of human Npr1 receptor | P16066 | 76,000 compounds, 1.6% hits | HEK293 hNpr1 GloSensor cGMP, ANP-stimulated luminescence | AID 1347048 | Potency, µM (highest dose often 46.3 µM), hits mostly inhibitors; calls by dose curve; further: nearly all actives have a fitted effect of over 60% in size
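HEK293 cells stably expressing human Npr1 and cGMP GloSensor pGS-40F, loaded 2 h with 2% GloSensor reagent, given compound 30 min at room temperature. Luminescence read before and 20 min after 0.1 nM hNppA.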
HEK cytotox – HEK 293 cell cytotoxicity; Potency, µM (doses to about 115 µM), hits mostly inhibitors; 94,000 compounds, 6.6% hits; AID 1345083; HEK 293 viability, ATP luminescence (CellTiter-Glo), 48-72 h; further: nearly all actives have a fitted effect of over 60% in size
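HEK 293 seeded at 250 cells/well receive compound via pintool. After 48 or 72 hr at 37 degree Celsius, 5% CO2 and 95% humidity, CellTiter-Glo is dispensed and luminescence read following 10 min at room temperature.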
FLuc inh – Photinus pyralis luciferase inhibition | Potency, µM (highest dose often 115 µM), actives largely listed as inhibitors | P08659 | 76,000 compounds, 2.5% hits | purified P. pyralis luciferase, luminescence, biochemical; further: nearly all actives have a fitted effect of over 65% in size
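FLuc 10nM, D-luciferin 10uM, ATP 10uM, Mg acetate 10mM, Tris acetate pH 7.5, Tween/BSA; cpd qHTS; enzyme added last; CCD luminescence.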
Of the large screens only hits and unclear results are named; the others gave an inactive call. Unless noted, the call rests on the fitted dose curve; in most records, active means well fitted curve in the direction sought with a large enough effect; inconclusive means small, poorly fitted or top-dose-only effect, or another doubt; inactive means no such curve, though single readings can be large; an effect the other way counts as inactive or inconclusive.

Cc1nc(-c2ccccc2Br)cc([C@H]2CN3CC[C@H]2C[C@@H]3CNC(=O)c2cccs2)n1	3T3 cytotox inconclusive, HEK cytotox 79µM
CC[C@H]1CN2CC[C@H]1C[C@@H]2COC(=O)Nc1cccc2ccccc12	3T3 cytotox 50µM, HEK cytotox inconclusive
Cc1nc(-c2cccs2)cc([C@H]2CN3CC[C@H]2C[C@@H]3CNC(=O)c2ccc3c(c2)OCO3)n1	3T3 cytotox 40µM, HEK cytotox inconclusive
Cc1ccc(C(=O)NC[C@H]2C[C@@H]3CCN2C[C@@H]3c2cc(-c3cccs3)nc(C)n2)cc1	3T3 cytotox 28µM, HEK cytotox inconclusive
Cc1nc(-c2ccc(N(C)C)cc2)cc([C@H]2CN3CC[C@H]2C[C@@H]3COC(=O)Nc2ccccc2)n1	3T3 cytotox 4µM, HEK cytotox inconclusive
CC[C@H]1CN2CC[C@H]1C[C@@H]2COC(=O)Nc1ccc(C(C)(C)C)cc1	3T3 cytotox 40µM, HEK cytotox 40µM, FLuc inh inconclusive
O=C(NC[C@H]1C[C@@H]2CCN1C[C@@H]2CN1CCC(Cc2ccccc2)CC1)c1ccccc1	3T3 cytotox 25µM, HEK cytotox 25µM
CCCCOC(=O)N1C[C@H](C(=O)OCC)[C@H]2c3ccccc3N(CCOC)C(=O)[C@]21C	HEK cytotox inconclusive (no result: NPR1 antag, FLuc inh)
Cc1nc(-c2cccs2)cc([C@H]2CN3CC[C@H]2C[C@@H]3CNC(=O)Nc2cccc(C(F)(F)F)c2)n1	3T3 cytotox 25µM, HEK cytotox 25µM
COc1ccc(C(=O)N2CC3(CCN(C)CC3)c3cc(OC)c(OCc4ccccc4)cc32)cn1	3T3 cytotox inconclusive, HEK cytotox 79µM
CN(C1CCNCC1)C1CCOCC1	none
Cc1nc(-c2cccs2)cc([C@H]2CN3CC[C@H]2C[C@@H]3CNC(=O)C2CC2)n1	none
Cc1cc(NCCc2c[nH]c(=O)[nH]c2=O)n2nccc2n1	none
COc1ccc(NC(=O)OC[C@H]2C[C@@H]3CCN2C[C@@H]3c2cc(-c3ccc(N(C)C)cc3)nc(C)n2)cc1	3T3 cytotox 16µM, HEK cytotox 18µM
COc1cc2c(cc1OCc1ccccc1)N(C(=O)c1cc3ccccc3n1C)CC21CCN(C)CC1	3T3 cytotox 13µM, HEK cytotox 25µM
CC(=O)c1ccc(NC(=O)NC[C@H]2C[C@@H]3CCN2C[C@@H]3CN2CCC(Cc3ccccc3)CC2)cc1	3T3 cytotox inconclusive, HEK cytotox inconclusive
C=CCN(C)C(=O)[C@H]1CN2CCC1C[C@@H]2Cn1cc(COC)nn1 (stereo not given in full)	none
CN(C[C@H]1CN2CC[C@H]1C[C@@H]2CNC(=S)NCc1ccco1)c1ccccc1	3T3 cytotox 28µM, HEK cytotox 40µM
CN(C[C@H]1CN2CC[C@H]1C[C@@H]2CNC(=O)c1ccc(C(F)(F)F)cc1)c1ccccc1	3T3 cytotox 45µM, NPR1 antag inconclusive, HEK cytotox 28µM
COc1cc(NC(=O)OC[C@H]2C[C@@H]3CCN2C[C@@H]3c2cc(-c3ccc(N(C)C)cc3)nc(C)n2)cc(OC)c1	3T3 cytotox 7.9µM, NPR1 antag inconclusive, HEK cytotox 5.6µM, FLuc inh inconclusive
CCCNC(=O)OC[C@H]1C[C@@H]2CCN1C[C@@H]2c1cc(-c2ccc(F)cc2)nc(C)n1	3T3 cytotox inconclusive, HEK cytotox inconclusive
COc1cc2c(cc1OCc1ccccc1)N(C(=O)c1ccncc1)CC21CCN(C)CC1	HEK cytotox inconclusive
CN(C)c1ccc(C(=O)NC[C@H]2C[C@@H]3CCN2C[C@@H]3CN(C)c2ccccc2)cc1	3T3 cytotox inconclusive, HEK cytotox inconclusive
Cc1nc(-c2ccc(N(C)C)cc2)cc([C@H]2CN3CC[C@H]2C[C@@H]3CNC(=O)NC(C)C)n1	3T3 cytotox 89µM, HEK cytotox inconclusive
O=C1Nc2ccccc2CC12CCCN2Cc1ccncc1 (stereo not given)	HEK cytotox inconclusive (no result: NPR1 antag, FLuc inh)
Cc1nc(-c2ccc(N(C)C)cc2)cc([C@H]2CN3CC[C@H]2C[C@@H]3CNC(=O)c2ccco2)n1	3T3 cytotox inconclusive, HEK cytotox inconclusive, FLuc inh inconclusive
Cc1nc(-c2cccs2)cc([C@H]2CN3CC[C@H]2C[C@@H]3CNC(=O)c2ccccc2)n1	3T3 cytotox inconclusive, HEK cytotox inconclusive
O=C(NC[C@H]1C[C@@H]2CCN1C[C@@H]2CN1CCC(Cc2ccccc2)CC1)c1ccc(C(F)(F)F)cc1	3T3 cytotox inconclusive, HEK cytotox 79µM
O=C(Cc1ccc(F)cc1)N1CCN(CCn2nc3n(c2=O)CCCC3)CC1	none (no result: NPR1 antag, FLuc inh)
Cc1nc(-c2ccco2)cc([C@H]2CN3CC[C@H]2C[C@@H]3CNC(=O)c2cccs2)n1	none

Assay outcomes (PubChem BioAssay)
